# Source: ChEMBL document CHEMBL3433997, “St. Jude Leishmania screening dataset” (2016)
# How the values were obtained:
# Format in all cases: functional
# [1] = target: Solute carrier family 2, facilitated glucose transporter member 1 (Homo sapiens) (UniProt P11166); test: ST_JUDE_LEISH: Cytotoxicity at 2uM final concentration against transgenic Leishmania Mexicana promastigotes LmGLUT1 that are glucose transport deficient and complemented with the human glucose transporter GLUT1. Activity is measured by DNA content using SYBR green in vitro
# [2] = target: Hexose transporter 1 (Plasmodium falciparum) (UniProt O97467); test: ST_JUDE_LEISH: Cytotoxicity at 2uM final concentration against transgenic Leishmania Mexicana promastigotes LmPfHT that are glucose transport deficient and complemented with the Plasmodium falciparum hexose transporter. Activity is measured by DNA content using SYBR green in vitro
# [3] = target: Glucose transporter (Leishmania mexicana) (UniProt O61059); test: ST_JUDE_LEISH: Cytotoxicity at 2uM final concentration against transgenic Leishmania Mexicana promastigotes LmGT2 that are glucose transport deficient and complemented with the L. Mexicana glucose transporter 2. Activity is measured by DNA content using SYBR green in vitro
# Chain of Solute carrier family 2, facilitated glucose transporter member 1 (Homo sapiens) (P11166 whole entry): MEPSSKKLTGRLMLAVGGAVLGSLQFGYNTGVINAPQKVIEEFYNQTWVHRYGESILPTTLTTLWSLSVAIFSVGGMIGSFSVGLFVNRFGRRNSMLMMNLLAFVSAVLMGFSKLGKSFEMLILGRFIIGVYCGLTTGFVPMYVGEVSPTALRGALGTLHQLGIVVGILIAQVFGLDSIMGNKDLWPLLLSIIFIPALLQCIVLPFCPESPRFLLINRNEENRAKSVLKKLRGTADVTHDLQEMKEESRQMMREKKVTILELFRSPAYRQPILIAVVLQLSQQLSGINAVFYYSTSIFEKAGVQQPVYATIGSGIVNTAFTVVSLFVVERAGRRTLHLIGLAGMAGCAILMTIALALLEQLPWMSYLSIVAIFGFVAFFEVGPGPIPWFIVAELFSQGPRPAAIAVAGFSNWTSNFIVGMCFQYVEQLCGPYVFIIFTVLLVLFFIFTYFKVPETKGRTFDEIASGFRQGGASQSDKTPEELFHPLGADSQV
Structure (SMILES),inhibition [1],inhibition [2],inhibition [3]
CN1CCN(c2ccc(CNc3ccc4ncc(-c5cccc(OC(F)(F)F)c5)n4n3)cc2)CC1,-2.82%,-3.7%,-2.5%
CCOc1ccc(NC(=O)c2cccc(CN3CCCN(Cc4cccc(O)c4)CC3)c2)cc1,-0.94%,0.07%,0.81%
COc1ccc(-c2cnc(NCc3ccccc3)nc2)cc1CNC1CCN(C)CC1,-0.17%,1.06%,-0.94%
Cc1cc(C(=O)NCc2ccc(-c3c(C)noc3C)cc2)n(-c2ccc(Cl)cc2)n1,8.7%,7.89%,2.6%
CC(C)N1CCC(N(Cc2ccc(-c3ccc(C(F)(F)F)cc3)cc2)C(=O)CCCn2c(CCc3cccc(F)c3F)nc(=O)c3ccccc32)CC1,5.92%,3.92%,6.72%
